In the library only some 13% were active in any assay of this set; here they are far more common.
Pf growth 96h: inhibits malaria parasite growth, 96 h. P. falciparum luciferase reporter growth, 96 h. Potency, µM (top dose mostly 28.7 µM), hits mostly inhibitors. hit rate 6.9% among 320,000
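96 h incubation, 37 C, 5% CO2, of luciferase-reporter P. falciparum-infected RBCs (2% hematocrit, 0.05% parasitemia final) with test compounds; endpoint luminescence.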
Pf growth 48h: P. falciparum growth inhibition at 48 hours (one generation); P. falciparum luciferase growth in erythrocytes, 48 h; Potency, µM (series often up to 28.7 µM), hits mostly inhibitors; hit rate 5.9% among 310,000
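Erythrocytes infected with P. falciparum carrying an integrated firefly luciferase reporter (2% hematocrit, 0.1% parasitemia final) were exposed to compounds in RPMI 1640 with 0.5% Albumax at 37 C, 5% CO2. Growth inhibition was scored as reduced luminescence.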
HCV inh: inhibitors of hepatitis C virus infection. hit rate 3.4% among 340,000. Huh7.5.1 HCVcc-Cre infection, luciferase reporter, 44 h. Potency, µM (top dose mostly 41.8 µM), most hits filed as inhibitors. AID 651820
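Cells seeded at 1,000/well and cultured 4 h, then compounds added followed by HCVcc-Cre virus (~0.5 moi). After 44 h further culture, luciferase substrate was added, plates held 15 min at room temperature, and luminescence read for 15 sec.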
HCMV antiviral: human cytomegalovirus inhibition; activity change, negative = inhibition, % at 57.5 µM; hit rate 4.5% among 410,000; HFF cells, HCMV-luciferase reporter, 72 h; hits give low values; in the data active = activity change below about -60%; inconclusive = no clear call, values can overlap the other calls; inactive = above about -39%
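Steps: HFFs plated, 16 h 37C; compounds added; HCMV-luciferase added to MOI 1 PFU/cell; 72 h 37C; OneGlo reagent, 5 min room temperature; luminescence read, normalized to controls.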
Numbers stand for hits; – = inactive; ? = inconclusive; · = no result given; + = active, no number. Unless noted, calls come from the whole dose curve; as a rule, active = well fitted inhibition curve with a large enough effect; inconclusive = small, poorly fitted or top-dose-only effect, or another doubt; inactive = no such curve, though single readings can be large or run the other way.

SMILES	Pf growth 96h	Pf growth 48h	HCV inh	HCMV antiviral
Cc1cccc(Cn2c(SCc3ccc(C(=O)N4CCCCCC4)cc3)nc3ccncc32)c1	·	·	·	-90
CC(=O)Nc1ccc(NC(=O)C(C)OC(=O)C2(c3ccc(Cl)cc3)CCCC2)cc1 (centres undefined)	11.7µM	9.28µM	–	–
COc1ccc(-n2ccnc2SCC(=O)Nc2cc(C)on2)cc1	–	–	–	–
CCOc1ccc(C(C)=O)cc1COC(=O)c1ccc2c(c1)NC(=O)CS2	?	?	3.5µM	–
CCCS(=O)(=O)c1nc(S(=O)(=O)c2ccc(C)cc2)c(N2CCC(C)CC2)s1	15µM	?	–	?
O=C(NC1CCCC1)c1cccc2c1C(=O)c1ccc(/C=C/c3ccccc3)cc1S2(=O)=O	1.9µM	?	–	?
CCCCN(CCCC)NC(=O)c1ccccc1	?	–	–	–
COC(=O)C1=C(C)NC(=S)NC1c1ccc(OCC(=O)N2CCCCC2)c(OC)c1 (centres undefined)	–	?	–	-62.8
COc1ccc(CCNC(=O)Cn2c(=O)[nH]c3ccsc3c2=O)cc1OC	–	12µM	–	–
CCCCN(CCCC)CCCNC(=O)Cn1cc(C)c(=O)[nH]c1=O	·	·	·	–
COc1cccc(C(=O)C2CCCN(Cc3cccn3-c3ccccn3)C2)c1 (centres undefined)	–	–	–	-63
CCc1ccc(NC(=O)CN2CCN(Cc3ccccc3)S2(=O)=O)cc1	·	·	·	–
O=C(NC1CC1)C1CCN(S(=O)(=O)c2cc(Cl)ccc2Cl)CC1	0.0828µM	–	–	?
COc1ccc(CNC(=S)Nc2ccccc2-c2ccccc2)cc1	8.28µM	?	·	·
COc1cccc(/C=C2/CCC(CN(C)C)C2=O)c1 (centres undefined)	·	·	?	-86.9
C=CCn1c(=O)c(C(=O)NCc2ccc(Cl)cc2)c(O)c2ccccc21	–	–	–	-66
COc1ccc(S(=O)(=O)N2CCN(S(=O)(=O)c3ccc(C(F)(F)F)cc3)CC2)cc1C	11.7µM	–	–	–
CCCn1cc(S(=O)(=O)c2ccc(F)cc2)c(=O)c2cc(OCC)ccc21	?	?	–	-67.3
O=C(NC(=S)Nc1ccccc1N1CCCC1)c1ccc([N+](=O)[O-])cc1	?	–	?	?
CCC[N+]12CCC(CC1)C(=C(c1ccccc1)c1ccccc1)C2	?	1.3µM	–	–
CN1/C(=C/c2cc[n+](C)c3ccccc23)C=Cc2ccccc21	–	?	?	·
COc1cccc(NC(=O)C(=O)NCCc2csc(-c3ccc(C)cc3)n2)c1	·	·	·	–
CN(CC(=O)Nc1ccccc1Cl)C(=O)c1cccc(S(=O)(=O)N2CCN(Cc3ccccc3)CC2)c1	–	?	?	-79.8
CC1CCCCN1Cc1ccc(N)cc1 (centres undefined)	0.1µM	–	–	–
COc1ccc(C(C(=O)NC(C)(C)C)N(Cc2ccc(C)cc2)C(=O)CCC(=O)Nc2cc(C)on2)cc1 (centres undefined)	–	9.3µM	–	–
SMILES	Pf growth 96h	Pf growth 48h	HCV inh	HCMV antiviral
CCOc1nc2cccc(C(=O)OC(C)OC(=O)OC3CCCCC3)c2n1Cc1ccc(-c2ccccc2-c2nn[nH]n2)cc1 (centres undefined)	·	·	·	-86
CC(C)(C)C(=O)NCCc1csc2nc(-c3ccc(F)cc3)nn12	·	·	·	–
Cc1ccc(NC(=O)Cn2c(C)cc(C)c(C#N)c2=O)cc1F	·	·	·	–
CC1(C)CC(=O)C=C(c2ccc(-c3cnc4ccccc4c3)cc2)C1=O	·	·	·	-71.3
CCn1nc(C)c(CN2CCCC(C(=O)c3cccc(OC(C)C)c3)C2)c1C (centres undefined)	–	–	8.91µM	?
O=[N+]([O-])c1ccc(NNC(=S)Nc2ccccc2)cc1	·	–	11µM	·
COc1ccc(C(=O)COC(=O)c2ccc3c(c2)NC(=O)CS3)c(OC)c1	?	–	?	–
CCc1ccc(NC(=O)CN2CCCN(Cc3cccc(Cl)c3)S2(=O)=O)cc1	·	·	·	+
CCCN(CCC)CCCNC(=O)c1sc2nc3n(c(=O)c2c1C)CCC3	·	·	·	–
O=C(NC1CC1)C1CCN(S(=O)(=O)c2ccc(Cl)cc2)CC1	–	1.65µM	–	–
CC(=O)N1N=C(c2ccco2)CC1c1cccs1 (centres undefined)	–	–	–	–
S=C(NCCc1ccccn1)Nc1cc(Cl)cc(Cl)c1	13.1µM	?	–	–
Cc1cc(C)n(-c2nc3ccccc3nc2Nc2cccc(C)c2C)n1	·	·	·	–
CCOC(=O)c1cnn(Cc2cccc(Cl)c2)c1C	?	13µM	–	–
COc1cc(-c2nnc(SCC(=O)NC(C)C)o2)cc(OC)c1OC	·	·	·	–
Cc1nn(-c2ccccc2Cl)c(Cl)c1/C=N/Nc1nc2ccccc2s1	–	?	–	-93.7
N#Cc1nc(-c2ccccc2)oc1NCCCn1ccnc1	?	?	–	–
CN(C)CCNC(=O)c1cccc2nc3c(ccc4ccccc43)nc12	·	·	7.9µM	-96
Cc1cccc(CN2CCCC(C(=O)c3cccc(OC(C)C)c3)C2)n1 (centres undefined)	–	?	?	?
COc1ccc(-c2nc3ccccc3c(=O)n2-c2cccnc2)cc1	?	–	–	-77.0
NS(=O)(=O)c1ccc2nc(NC(=O)c3ccc(Br)o3)sc2c1	10µM	–	–	–
CCN(CC)c1ccc(C=C(c2nnnn2-c2ccc(C)cc2)c2nnnn2-c2ccc(C)cc2)cc1	?	1.65µM	–	?
CC(=O)Nc1nc2ccc(S(=O)(=O)N3CCCC3)cc2s1	?	–	–	-63
Nc1nonc1C(=O)NCCNCc1ccccc1	12µM	·	–	–
CCc1ccc(NC(=O)NCCc2c(C)nn(C)c2C)cc1	·	·	·	–
SMILES	Pf growth 96h	Pf growth 48h	HCV inh	HCMV antiviral
O=C(NC1CC1)C1CCN(S(=O)(=O)c2cc([N+](=O)[O-])ccc2Cl)CC1	?	?	–	–
Cc1cc(NC(=O)CSc2ncc(C(=O)Nc3ccc(C)c(C)c3)c(=O)n2C)no1	·	·	·	–
Cc1cccc2cc(CN(Cc3ccccc3)C(=S)NCCCN(C)C)c(=O)[nH]c12	–	?	?	?
CC(=O)c1ccc(NC(=O)C2CCN(S(=O)(=O)c3ccc4c(c3)CCCN4C(=O)C3CCC3)CC2)cc1	·	·	·	–
O=C(CN1C(=O)C2CCCCN2c2ccc(C(=O)N3CCCC3)cc21)NCc1cccc(F)c1 (centres undefined)	·	·	·	–
O=C(c1[nH]ncc1-c1ccccc1)C1CO1 (centres undefined)	?	?	–	–
O=C(CNC(=O)c1ccccc1)N/N=C/c1ccc([N+](=O)[O-])s1	4.1µM	?	?	?
CCOc1cc(CNCCc2ccccc2F)ccc1OC	?	–	–	?
C=CCC(COCc1ccccc1)NS(=O)(=O)c1ccccc1Br (centres undefined)	?	13.1µM	–	–
O=C(NCCSCc1ccccc1)C1CCN(S(=O)(=O)Cc2ccccc2)CC1	·	·	·	–
CN(CC(=O)Nc1ccccc1Cl)C(=O)c1cccc(S(=O)(=O)N2CCN(c3ccc(F)cc3)CC2)c1	?	–	5.62µM	-80.0
CC(CNC(=O)c1ccc(CSc2nc3ccncc3n2Cc2cccc(F)c2)cc1)c1ccccc1 (centres undefined)	·	·	·	-70
CCC(=O)n1nc(NCc2ccccc2OC)nc1NCc1ccccc1OC	–	?	11.2µM	–
